Laboratory results taken from PubChem BioAssay (NCI).
This is part of a sample that, as a whole, favours compounds with a hit. Of some 79,000 tested, about 15% had one in any assay. A number with no mark means an inactive call. Activity calls are given as the source filed them. No stated cut-off is given here; in the data, active means growth inhibition above about 70%; inactive means the rest.

Key:
[1] = NCI Yeast Anticancer Drug Screen. Data for the rad50 strain (AID 155);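 further: 0% = growth of vehicle-only cultures of the same strain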; conditions: S. cerevisiae rad50 strain growth inhibition; at 50.0 µM; stronger effect = higher value
In short: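 A DNA repair-deficient yeast mutant serves as the test organism; compound-induced growth inhibition is calculated against vehicle-treated cells.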

[2] = NCI Yeast Anticancer Drug Screen. Data for the mec2-1 strain (AID 157); conditions: S. cerevisiae mec2-1 strain, at 50.0 µM, stronger effect = higher value
In short: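 Vehicle-treated cultures served as reference for growth inhibition of compound-exposed mec2-1 yeast.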

[3] = NCI Yeast Anticancer Drug Screen. Data for the sgs1 mgt1 strain (AID 161);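 further: 0% = growth of cultures given vehicle only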; conditions: S. cerevisiae sgs1 mgt1 strain, at 50.0 µM, stronger effect = higher value
In short: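 Genetically altered yeast, compound exposure, growth inhibition relative to vehicle.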

[4] = NCI Yeast Anticancer Drug Screen. Data for the cln2 rad14 strain (AID 165);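 further: 0% = growth equal to vehicle treated cultures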; conditions: S. cerevisiae cln2 rad14 strain, at 50.0 µM, stronger effect = higher value
In short: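 Each compound was tested on cln2 rad14 yeast. Inhibition of growth was calculated against vehicle-exposed controls.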

[5] = NCI Yeast Anticancer Drug Screen. Data for the bub3 strain (AID 167); conditions: S. cerevisiae bub3 mutant strain, at 50.0 µM, stronger effect = higher value
In short: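 Inhibition values come from growth of compound-treated mutant yeast normalised to vehicle-treated controls.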

[6] = NCI Yeast Anticancer Drug Screen. Data for the mlh1 rad18 strain (AID 175); conditions: S. cerevisiae mlh1 rad18 strain growth inhibition; at 50.0 µM; stronger effect = higher value
In short: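 Vehicle-treated cultures served as the reference for growth inhibition in a yeast strain carrying DNA damage repair alterations exposed to each compound.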

Compound | growth inhibition [1] | growth inhibition [2] | growth inhibition [3] | growth inhibition [4] | growth inhibition [5] | growth inhibition [6]
CCOC(=O)NN(C(=O)OCC)c1c(NC)n(C)c(=O)n(C)c1=O | -23.4% | 7.1% | -7.7% | -23.8% | 11.1% | 13.3%
CC(=O)OCC1OC(n2nnc3c(=O)n(C)c(=O)[nH]c32)C(OC(C)=O)C(OC(C)=O)C1OC(C)=O (stereo not given) | 9.45% | 16.1% | 13.8% | 4% | 8.9% | 29.4%
O=C(O)C1CCCCCC1 | 7.45% | 0.65% | 1.8% | -2.55% | 8.65% | 2%
O=S(=O)(O)c1cccc2nsnc12 | -0.35% | -2.05% | -3.6% | 13.1% | 9.5% | -1.3%
O=C(NCSC1=NCCS1)NCSC1=NCCS1 | -7.05% | -20.4% | 6.85% | 16.5% | 2.85% | -14.8%
[O-]/[N+](=C\c1ccc(OCc2ccccc2)cc1)c1ccccc1 | 16.5% | -18.4% | -20.7% | -2.65% | -4.25% | -13.5%
C/C=C(\C)c1cc(=O)c2c(C)cc3c(c2o1)C(=O)c1c(O)c(C2CC(C)(N(C)C)C(OC(C)=O)C(C)O2)cc(C2CC(N(C)C)C(O)C(C)O2)c1C3=O (stereo not given) | 17% | 1.95% | 9.8% | 7.35% | 8.15% | -59.6%
CN(C)c1ccc(/C=C(\C#N)c2nc(-c3cc4ccccc4oc3=O)cs2)cc1 | -2.45% | -13.6% | -23% | -4.3% | -35.7% | -63.2%
c1ccc(C2=NC(c3ccccc3)N=C(c3ccccc3)N2)cc1 | -0.75% | 10.3% | 6.1% | -6% | 9.75% | 13.2%
Cn1c(=O)c2[nH]c(CCCCCc3nc4c([nH]3)c(=O)n(C)c(=O)n4C)nc2n(C)c1=O | -9% | 7.15% | -27.3% | -18.5% | -16.4% | -16.1%
Cc1cccc(-c2cccc(C)c2C)c1C | -6.5% | 4.75% | -1.35% | 11.7% | 4.2% | 16.1%
CCOC(=O)/C=C/c1ccc([N+](=O)[O-])cc1 | 23.6% | 26.6% | 9.15% | 2.55% | -1.9% | -0.05%
O=C(NCCc1ccccc1Br)c1ccccc1 | 8.25% | -26.6% | -5.95% | 18.8% | 28.7% | -6.35%
O=[N+]([O-])c1ccc(Oc2ccccc2-c2ccccc2)c([N+](=O)[O-])c1 | -2% | -3.7% | 11.6% | -73.7% | 8.2% | 14.4%
O=C(NC(=S)Nc1ccc(Cl)cc1C(=O)c1ccccc1)c1ccc(Cl)cc1Cl | -32% | 6.9% | -8.45% | 74.4% (active) | -3.05% | -1.15%
CCCCOC(=O)NC(=O)c1cc2cc(I)cc(I)c2oc1=O | 3.45% | 5.8% | -7.75% | -50.2% | -10.6% | 17.6%
CCCCC(CC)CN(CC(CC)CCCC)C(=O)C(C)OC(=O)C(CC)CCCC (stereo not given) | 3.7% | 6.1% | 18% | -4.3% | 14.8% | 16.9%
O=C(c1ccccc1CO)N1CCCCC1 | 10.8% | 2.2% | -1.55% | -69% | -9.2% | -20.4%
CCN(CC)C(C)(C)C(=O)/C=C/c1ccc(C)cc1 | 5.45% | -3.75% | -16.5% | 12.3% | 5.75% | 43.1%
COc1cc(C(C)S(=O)(=O)O)ccc1O (stereo not given) | -19.6% | 1.7% | 8.45% | -12.6% | 4.9% | -5.55%

Compound | growth inhibition [1] | growth inhibition [2] | growth inhibition [3] | growth inhibition [4] | growth inhibition [5] | growth inhibition [6]
Nc1c2ccccc2nc2c(C(=O)Nc3ccc(S(N)(=O)=O)cc3)cccc12 | 16.4% | -8.9% | -1.45% | 19% | -2.45% | 1.05%
CN/N=C(/CC(=O)c1sc(NNC(C)=O)nc1C)C(=O)Nc1ccc(OC)cc1OC | 15.7% | -14.5% | 3.2% | 15.4% | 15% | -2.15%
O=C(O)CCC(=O)Nc1ccc(F)cc1 | 9.9% | 26.6% | 4.7% | -86.3% | 7.3% | 1%
COc1cc2c(c3[nH]cc(C(=O)O)c(=O)c13)NC(=O)CS2 | -47.1% | -87.8% | -16.9% | -32.4% | -2.85% | -29.4%
Nc1nc(=O)n(C2OC(CO)C(O)C2O)cc1F (stereo not given) | 10.8% | -10.2% | 4.4% | -3.1% | 11.5% | 7.6%
COc1cccc(C2CC(C)(O)Oc3cc4c(cc32)OCO4)c1O (stereo not given) | 9.15% | -8.25% | -9.45% | 12.1% | 23.3% | 6.65%
Cc1onc(-c2ccccc2)c1NC(=O)OC(C)c1cccnc1 (stereo not given) | -6.3% | -22.9% | 3.7% | 4.9% | 18.1% | 3.55%
FC(F)(F)C(F)(F)c1nc(C(F)(F)C(F)(F)C(F)(F)c2noc(C(F)(F)C(F)(F)F)n2)no1 | 8.5% | 16.9% | 15% | -31.3% | -3% | -6.3%
COCCCC(O)CNC(C)C (stereo not given) | -11.2% | 7.1% | -16.4% | -18.2% | 0.95% | -5.95%
C=CCCCCCCCCCCCCCCC | -36% | -26.9% | -26.2% | 5.3% | -31.9% | -35%
CC1=C(C(=O)Nc2c(C)cccc2C)C(c2ccccc2Cl)C(C(=O)Nc2c(C)cccc2C)=C(C)N1 | -39.4% | -6.4% | -27.4% | -20.9% | -13.8% | -11.7%
c1ccc2c(c1)N=C(c1ccc3ccccc3c1)CC(c1cccc3ccccc13)S2 (stereo not given) | 13.2% | 5.25% | -33.1% | 33.1% | 19.3% | -3.15%
CC(C)(C)NNC(=O)/C(=C/c1ccc(Oc2ccc(Cl)c(Cl)c2)cc1)NC(=O)c1ccccc1 | 7.45% | 1.1% | 2.1% | -4.2% | -1.6% | 16.1%
ClCCCCCOCCCCCCl | 8.15% | 1.25% | -1.5% | -11.7% | -4.75% | -1.05%
CC(=O)Nc1cc(=O)[nH]c2c1CCC2 | -4.05% | 5.25% | -1.8% | -16.4% | -3.6% | -4.7%
CC(C)N(C=C(C#N)C#N)C(C)C | 15.5% | 7.5% | -0.4% | -57.5% | 3.75% | 4.6%
COc1cc(C(C)c2cc3c(cc2OCCNC(=O)COc2cc4c(cc2C(C)c2cc(OC)c(OC)c(OC)c2)OCO4)OCO3)cc(OC)c1OC (stereo not given) | -31.9% | -28.6% | -25.6% | 4.8% | -19.6% | -24.9%
O=C(C[N+]12CN3CN(CN(C3)C1)C2)c1ccc(-c2ccccc2)cc1 | 65.7% | 34.2% | 53.2% | 21.1% | 39.2% | 45.6%
O/N=C1\CCCCC1C(NO)c1ccccc1 (stereo not given) | 2.4% | -4.25% | -7.9% | -16.4% | -12.2% | 9.35%
Cc1cc(S(=O)(=O)Nc2nc(N)nc(N(C)C)n2)c(S)cc1Cl | 1.4% | -17.2% | -3.5% | 1.9% | -46% | 15.1%
